NPR1 antag: antagonists of human natriuretic peptide receptor Npr1; AID 1347048; P16066; HEK293 hNpr1 GloSensor cGMP, ANP-stimulated luminescence; hit rate 1.6% among 76,000; Potency, µM (doses to about 46.3 µM), actives largely listed as inhibitors; note: nearly all actives have a fitted effect of over 60% in size
Target sequence (P16066 whole entry, looked up): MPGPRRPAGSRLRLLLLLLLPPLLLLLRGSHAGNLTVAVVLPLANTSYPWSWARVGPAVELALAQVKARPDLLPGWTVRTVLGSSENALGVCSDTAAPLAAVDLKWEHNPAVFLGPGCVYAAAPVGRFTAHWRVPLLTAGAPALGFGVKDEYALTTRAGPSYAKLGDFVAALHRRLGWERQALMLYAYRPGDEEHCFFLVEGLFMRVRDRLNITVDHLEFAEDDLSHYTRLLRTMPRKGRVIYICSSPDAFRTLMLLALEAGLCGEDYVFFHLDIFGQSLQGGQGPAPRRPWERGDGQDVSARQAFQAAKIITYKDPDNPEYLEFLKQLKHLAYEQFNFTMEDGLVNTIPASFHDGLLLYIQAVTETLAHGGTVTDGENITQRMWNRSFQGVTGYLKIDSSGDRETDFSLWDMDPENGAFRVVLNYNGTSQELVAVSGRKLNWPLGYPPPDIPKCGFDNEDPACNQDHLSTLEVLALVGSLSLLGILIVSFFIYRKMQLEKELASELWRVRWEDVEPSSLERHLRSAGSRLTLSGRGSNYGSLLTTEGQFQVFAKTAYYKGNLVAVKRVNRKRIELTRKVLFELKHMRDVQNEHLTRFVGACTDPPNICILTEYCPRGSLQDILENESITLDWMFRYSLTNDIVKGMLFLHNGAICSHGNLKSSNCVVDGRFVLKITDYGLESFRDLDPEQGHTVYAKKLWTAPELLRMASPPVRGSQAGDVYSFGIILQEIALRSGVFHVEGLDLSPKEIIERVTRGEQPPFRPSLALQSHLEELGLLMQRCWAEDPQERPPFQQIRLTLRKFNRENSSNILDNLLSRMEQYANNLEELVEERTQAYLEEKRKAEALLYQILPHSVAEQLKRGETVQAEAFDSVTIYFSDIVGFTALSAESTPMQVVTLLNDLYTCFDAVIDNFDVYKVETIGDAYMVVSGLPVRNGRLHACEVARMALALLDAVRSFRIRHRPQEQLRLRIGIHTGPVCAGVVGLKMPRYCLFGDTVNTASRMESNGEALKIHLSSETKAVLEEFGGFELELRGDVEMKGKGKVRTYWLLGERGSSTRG
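HEK293 cells stably expressing human Npr1 and cGMP GloSensor pGS-40F, loaded 2 h with 2% GloSensor reagent, given compound 30 min at room temperature. Luminescence read before and 20 min after 0.1 nM hNppA.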
HEK cytotox: kills HEK 293 cells. HEK 293 viability, ATP luminescence (CellTiter-Glo), 48-72 h. Potency, µM (highest dose often 115 µM), hits mostly inhibitors. hit rate 6.6% among 94,000; active = well fitted curve in the direction sought with a large enough effect; inconclusive = small, poorly fitted or top-dose-only effect, or another doubt; inactive = no such curve, though single readings can be large; an effect the other way counts as inactive or inconclusive; note: nearly all actives have a fitted effect of over 60% in size
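Luminescence from cellular ATP, measured with CellTiter-Glo, indicates HEK 293 viability. Cells plated at 250 cells/well are treated with compound for 48 or 72 hr at 37 degree Celsius before reagent addition.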
Luciferase inh: Photinus pyralis luciferase inhibition. purified P. pyralis luciferase, luminescence, biochemical. Potency, µM (highest dose often 115 µM), hits mostly inhibitors. hit rate 2.5% among 76,000. AID 1347043; active = well fitted curve in the direction sought with a large enough effect; inconclusive = small, poorly fitted or top-dose-only effect, or another doubt; inactive = no such curve, though single readings can be large; an effect the other way counts as inactive or inconclusive; note: nearly all actives have a fitted effect of over 65% in size
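Luminescence read by CCD imaging after purified firefly luciferase (10nM final) was added to substrate buffer holding 10uM D-luciferin and 10uM ATP, pH 7.5, pre-dosed with compound.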
NIH3T3 tox: cytotoxic compounds in NIH 3T3 cells | NIH 3T3 viability, CellTiter-Glo ATP luminescence, 48-72 h | Potency, µM (top dose mostly 96.7 µM), actives largely listed as inhibitors | hit rate 4.3% among 94,000 | AID 1345082; active = well fitted curve in the direction sought with a large enough effect; inconclusive = small, poorly fitted or top-dose-only effect, or another doubt; inactive = no such curve, though single readings can be large; an effect the other way counts as inactive or inconclusive; note: nearly all actives have a fitted effect of over 55% in size
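Cells were seeded at 400 per well, treated with pin-transferred compound, and kept 48 or 72 hr at 37 °C before CellTiter-Glo addition and luminescence imaging of cellular ATP.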
NPR1 antag cnf: hNpr1 antagonism, confirmation assay | HEK293 hNpr1 cGMP GloSensor luminescence, ANP-stimulated | shares compounds with NPR1 antag | Potency, µM (highest dose often 57.6 µM), usual class: inhibitors | hit rate 76% among 1,400; note: nearly all actives have a fitted effect of over 70% in size
Npr2 selectivity: selectivity test of Npr1 antagonists against human Npr2; shares compounds with NPR1 antag; HEK293 hNpr2 GloSensor cGMP luminescence, CNP-stimulated; Potency, µM (highest dose often 57.6 µM), actives largely listed as inhibitors; hit rate 67% among 1,400; note: nearly all actives have a fitted effect of over 70% in size
FLuc counter: inhibits firefly luciferase, false Npr1 antagonist flag. Potency, µM (highest dose often 57.6 µM), hits mostly inhibitors. purified FLuc enzyme, luminescence, Km substrate. shares compounds with NPR1 antag. hit rate 0.7% among 1,400. AID 1347047; active = well fitted curve in the direction sought with a large enough effect; inconclusive = small, poorly fitted or top-dose-only effect, or another doubt; inactive = no such curve, though single readings can be large; an effect the other way counts as inactive or inconclusive
GloSensor cGMP: counter-screen for Npr1 antagonists: GloSensor control cell line | shares compounds with NPR1 antag | HEK293 GloSensor cGMP, SNP-stimulated, luminescence | Potency, µM (series often up to 57.6 µM), hits mostly inhibitors | hit rate 69% among 1,400 | AID 1347051; note: nearly all actives have a fitted effect of over 70% in size
Hits are given with their value; 0 = inactive; ? = inconclusive; - = no result given; ! = repeats disagree. In the library only some 11% were active in any assay of this set; here they are far more common. Unless noted, calls come from the whole dose curve.

SMILES	NPR1 antag	HEK cytotox	Luciferase inh	NIH3T3 tox	NPR1 antag cnf	Npr2 selectivity	FLuc counter	GloSensor cGMP
Cc1ccccc1CC(=O)N1CCC2(CC1)NC(=O)N(c1ccc(F)cc1)N2	11.2µM	?	0	?	17.2µM	21.7µM	0	19.3µM
Cc1nn2c(c1-c1ccccc1C(C)C)N(Cc1cccc(C(=O)O)c1)CCC2	?	56µM	0	45µM	?	0	0	0
O=C(c1cccc(Cl)c1)N1CCC(C(=O)N2CCCC2c2nc3ccncc3[nH]2)CC1 (stereo not given)	-	0	-	0	-	-	-	-
COc1ccc(CNC(=O)N2CCC(Oc3ccc(-c4noc(C5CC5)n4)cc3)C2)cc1 (stereo not given)	18µM	?	0	?	?	?	?	?
COc1ccc(OC)c(CN2CCCn3nc(C)c(-c4ccccc4C(C)C)c32)c1	0	63µM	0	35µM	40µM	40µM	0	?
COc1cccc(-c2nc(-c3c(C)noc3C)cc3c2cc(C)n3CCN(C)C)c1OC	0	?	0	?	-	-	-	-
COc1cc(F)cc(-c2cnc3[nH]cc(CC(=O)N4CCOCC4)c3c2)c1	6.3µM	?	0	?	3.1µM	18µM	?	7.9µM
Cc1ccc(C(=O)NC2CCN(c3cnn(Cc4ccccc4)c(=O)c3)CC2)s1	0	?	0	?	-	-	-	-
C=CCOC(=O)C1=C(C)N=C2SC=C(CC(=O)N3CCCC3)N2C1c1cc(OC)cc(OC)c1 (stereo not given)	10µM	?	0	0	17µM	15µM	0	0
COCCOCc1nc(C2CCN(S(=O)(=O)c3ccc(F)c(C)c3)C2)no1 (stereo not given)	-	0	-	0	-	-	-	-
COC(=O)CNC(=O)c1ccc2oc(-c3ccncc3)nc2c1	-	0	-	0	-	-	-	-
O=C1CC2(CCN(C(=O)c3ccc(Cl)cc3)CC2)Oc2ccccc2N1	-	?	-	0	17µM	19µM	0	12µM
CN1CC(=O)N(C2CCNCC2)Cc2c1ncnc2N1CCc2ccccc2C1	-	0	-	0	-	-	-	-
COCc1nc(-c2ccc(OC3CCN(C(=O)NCc4ccc(F)cc4)C3)cc2)no1 (stereo not given)	?	?	0	?	-	-	-	-
CC(C)C[C@@H]1N[C@H](C(=O)NCCN2CCOCC2)Cc2cn(Cc3ccccn3)c3cccc1c23	0	?	0	?	-	-	-	-
CS(=O)(=O)N1CCC(OC2CCN(C(=O)Nc3cccc(Cl)c3)CC2)CC1	0	?	0	?	-	-	-	-
COc1ccc(S(=O)(=O)NC[C@H]2COCc3nc4cc(C)ccc4n32)cc1	16µM	?	0	?	31µM	31µM	0	22µM
O=C(C1CC1)N1CC(Oc2ccc(-c3noc(C4CCOCC4)n3)cc2)C1	10µM	?	0	?	9.7µM	11µM	0	9.7µM
Cc1ccc(C2Cn3nnc(C(=O)N4CCN(C(=O)c5cc(Cl)ccc5F)CC4)c3CO2)cc1 (stereo not given)	?	?	0	?	15µM	19µM	0	17µM
CCNC(=O)OC1CCN(C(=O)Cc2ccc(F)cc2)CC(=O)N(C)c2ccccc21 (stereo not given)	-	0	-	?	-	-	-	-
CCC(=O)N1CCC(CC)(N2CCN(S(=O)(=O)c3ccccc3C(F)(F)F)CC2)C1 (stereo not given)	0	?	0	?	-	-	-	-
Fc1ccc(CN2CCC(Oc3ccccc3-c3nc(-c4cnccn4)no3)C2)cc1F (stereo not given)	0	25µM	0	?	?	0	0	0
COc1cccc(-c2noc(-c3ccc(-c4cn[nH]c4)nc3)n2)c1OC	0	0	0	0	-	-	-	-
Cc1cnc(C2CCN(S(=O)(=O)c3ccccc3)C2)n1C(C)C (stereo not given)	0	0	0	0	-	-	-	-
COCC(=O)NC1CCCc2c1[nH]c1c(Cl)cccc21 (stereo not given)	0	?	0	0	-	-	-	-
SMILES	NPR1 antag	HEK cytotox	Luciferase inh	NIH3T3 tox	NPR1 antag cnf	Npr2 selectivity	FLuc counter	GloSensor cGMP
CCn1ccc(C(=O)N2CCC3(CC2)CN(C2CCC2)CC3COC)n1 (stereo not given)	-	0	-	0	-	-	-	-
Cc1nc(C2CC23CCN(C(=O)Nc2ccc4c(c2)OCCO4)CC3)no1 (stereo not given)	-	0	-	0	-	-	-	-
O=C(NCc1ccccc1)c1nc2c(o1)CCN(Cc1ccc(F)c(Cl)c1)CC2	22µM	?	0	45µM	28µM	28µM	0	20µM
COc1cccc(-c2noc(-c3nc(-c4ccc5c(c4)OCO5)no3)n2)c1OC	0	0	0	0	-	-	-	-
CCc1cc(=O)n(CC(=O)Nc2ccc(OC)cc2)c(-c2ccccc2)n1	0	?	0	?	-	-	-	-
Cc1cnccc1CN(C)C(=O)c1cc(COc2ccc(-n3cncn3)cc2)on1	7.1µM	?	0	?	5.4µM	9.7µM	0	5.4µM
O=C(NCC1CC1)c1nc2c(o1)CCN(Cc1ccc(F)cc1F)CC2	25µM	?	0	?	22µM	22µM	0	20µM
Cc1nc(N2CCC(C(=O)NC3CCc4ccccc43)CC2)cc(C(F)(F)F)n1 (stereo not given)	?	?	0	?	22µM	19µM	0	17µM
O=[S+]1([O-])NCC2(CCCN(CC3CC3)C2)Nc2ccccc21 (stereo not given)	0	0	0	0	-	-	-	-
CCn1c2c(c(=O)n1-c1ccccc1)CCN(C(=O)c1ccc(Oc3ccccc3)cc1)C2	8.91µM	?	0	?	8.62µM	10.9µM	0	7.69µM
CCN(CC)C(=O)c1cc2c(s1)CCC(C(=O)Nc1ccc(OC)c(F)c1)C2 (stereo not given)	12.6µM	?	0	?	24.3µM	21.7µM	0	24.3µM
COCc1nc2nc(-c3ccccc3)c(-c3ccccc3OC)cc2n1C	?	?	0	?	-	-	-	-
CC(=O)Nc1ccc(-c2nnc3n2CCN(C(=O)c2ccc(C)cc2)C3)cc1	-	0	-	0	-	-	-	-
COc1ccc(C2(C(=O)N3CCC4(CC3)C(OC)CN4c3cccc(F)c3)CC2)cc1 (stereo not given)	11µM	45µM	0	?	?	14µM	0	0
O=c1[nH]c(C2CCCN(Cc3ccc(-c4cccs4)cc3)C2)nc2ccc(F)cc12 (stereo not given)	15.8µM	39.8µM	0	?	24.3µM	27.3µM	0	30.6µM
COc1ccc(OC)c(NC(=O)Cn2c(N3CCc4ccccc4C3)nc(C)cc2=O)c1	?	32µM	0	28µM	?	?	0	?
Cc1cccc(NC(=O)Cn2c(N(C)Cc3ccccc3)nc(C)cc2=O)c1	20µM	?	0	?	22µM	22µM	0	22µM
CC(C)C[C@@H]1N[C@H](C(=O)N(C)CCC#N)Cc2c[nH]c3cccc1c23	0	0	0	0	-	-	-	-

Assay outcomes as filed in PubChem BioAssay.
